Source: PubChem BioAssay AID686978 (National Center for Advancing Translational Sciences (NCATS), 2013)
In all, about 420,000 compounds went through this assay and about 64,000 (15%) were called active. Not shown: some 27% with an inconclusive outcome. The call rests on the fitted dose curve; in most records, active means well fitted inhibition curve with a large enough effect; inconclusive means small, poorly fitted or top-dose-only effect; inactive means flat fitted curve, though single readings scatter. Only a sample is shown.

experiment: qHTS for Inhibitors of human tyrosyl-DNA phosphodiesterase 1 (TDP1): qHTS in cells in absence of CPT; conditions: DT40 Tdp1-/- hTDP1 cells, no CPT, ATP luminescence, 48 h; activity change, negative = growth inhibition: at 46.2 µM (top of the series); further: nearly all actives have a fitted effect of over 55% in size
Outline: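 Compound effects on proliferation are scored in DT40 Tdp1-/-;hTDP1 cells in the absence of CPT. ATP levels (CellTiter-Glo luminescence) are recorded after a ≥48 hr, 37 °C incubation.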
On the % scale 0 is the no-effect control and ±100 the full control effect; potency means the concentration at half of the fitted maximal effect.

Structure (SMILES)	activity change, negative = growth inhibition	Potency
O=C(Nc1ccccc1-c1ccccc1)c1ccccc1[N+](=O)[O-]	15.4% (inactive)	
CN1CCN(c2ccncc2S(=O)(=O)N2CCCC2)CC1	16.7% (inactive)	
CC(=O)c1c(N)n(C)c(=O)n(C)c1=O	0.345% (inactive)	
CN1CCN(Cc2nc3c(c(=O)n(C)c(=O)n3C)n2Cc2cccc3ccccc23)CC1	-27.1% (inactive)	
Cc1ccc(S(=O)(=O)N2CC(C)N(S(C)(=O)=O)C2)cc1 (stereo not given)	-1.31% (inactive)	
COc1cc(OC)c(C(=O)NNC(=O)c2ccc(NS(=O)(=O)c3cccs3)cc2)cc1OC	3.62% (inactive)	
COc1ccc(N2CCN(C(=O)C3CCN(C(=O)c4ccccc4Cl)CC3)CC2)cc1	-22.1% (inactive)	
CS(=O)(=O)c1ccc(-c2nnn(CC(=O)Nc3ccc4c(c3)OCCO4)n2)cc1	-22.9% (inactive)	
Nc1nc2c(ncn2[C@@H]2O[C@H](CNS(=O)(=O)N3CCc4ccccc4C3)[C@@H](O)[C@H]2O)c(=O)[nH]1	11.3% (inactive)	
COc1ccc(C2(O)C(=O)Nc3ccccc32)cc1 (stereo not given)	-6.73% (inactive)	
O=C(/C=C/c1cccc(F)c1)NC1CC1	-24.6% (inactive)	
Cc1cccc(C(=O)Nc2nnc(S(=O)(=O)N3CCCCCC3)s2)c1	-3.13% (inactive)	
O=C(Cc1ccc([N+](=O)[O-])cc1)N/N=C/c1ccco1	11.1% (inactive)	
CCN(C(=O)CSc1nc(N)cc(=O)[nH]1)C1CCS(=O)(=O)C1 (stereo not given)	23% (inactive)	
COc1cccc(N2CC(C(=O)NCc3n[nH]c(=O)c4ccccc34)CC2=O)c1 (stereo not given)	-16.6% (inactive)	
Cc1cc(C)cc(CN2CCc3nnc(C(NS(C)(=O)=O)C(C)C)n3CC2)c1 (stereo not given)	-16.9% (inactive)	
COc1ccc(-c2nc(SCC(=O)N3CCOCC3)n[nH]2)cc1	9.09% (inactive)	
NS(=O)(=O)c1ccc(CNC(=S)NC(=O)c2ccco2)cc1	-21.3% (inactive)	
CCn1c(O)c(N=NC(=O)c2cccc(S(=O)(=O)N3CCCCC3)c2)c2ccccc21		23.1 µM (active)
Cc1cccc(C)c1NC(=O)C(Cl)C(=O)c1ccccc1 (stereo not given)		7.31 µM (active)
CS(=O)(=O)c1ccccc1C(=O)Nc1ccc2sccc2c1	14.5% (inactive)	
COc1ccc(S(=O)(=O)NCCCCOc2ccc(Cl)cc2)cc1		2.06 µM (active)
Cc1ccccc1N1CC(c2nc3ccccc3[nH]2)CC1=O (stereo not given)	1.36% (inactive)	
Cn1c(Cc2csc(N)n2)nnc1SC/C=C/c1ccccc1	-1.41% (inactive)	
Cc1cccc(-c2cc(=O)c3cc(C)ccc3o2)c1	-2.27% (inactive)	
CC1=C(C(=O)N2CCOCC2)CC(CC(=O)NCCCN(C)C)C(=O)N1Cc1ccc(C(C)(C)C)cc1 (stereo not given)	6.72% (inactive)	
COCCn1nnnc1C(c1cc2ccc(OC)cc2[nH]c1=O)N1CCc2ccccc2C1 (stereo not given)	-20.4% (inactive)	

Structure (SMILES)	activity change, negative = growth inhibition	Potency
Nn1c(SCC(=O)Nc2nccs2)nnc1-c1ccco1	-0.464% (inactive)	
CCOC(=O)C1=C(C)Nc2nc3ccccc3n2C1c1cccs1 (stereo not given)	-0.394% (inactive)	
O=C(O)c1ccccc1C(=O)NC1=NN(c2ccccc2)CC1	3.54% (inactive)	
C#CCN1CC(C)/C(=N/O)CC1C (stereo not given)	-36% (inactive)	
Cc1ccccc1N1CCN(C2CCCN(C(=O)c3ocnc3C)C2)CC1 (stereo not given)	-25.4% (inactive)	
CCCCN(C(=O)COc1ccc(NC(C)=O)cc1)C1CCS(=O)(=O)C1 (stereo not given)	-5.15% (inactive)	
OC1CN=C2Sc3ccccc3N2C1 (stereo not given)	-19.7% (inactive)	
CN(C)S(=O)(=O)c1ccc(C(=O)NCCN=C2NS(=O)(=O)c3ccccc32)cc1	4.5% (inactive)	
COc1ccc(CCNc2ncnc3onc(-c4ccc(Cl)cc4)c23)c(OC)c1		14.6 µM (active)
O=C(c1cc2ccccc2o1)N1CCN(Cc2ccccc2)CC1	5.01% (inactive)	
C[C@H]1[C@H]2c3nc4ccccc4n3C[C@H]1ON2C1CCCCC1	-13.5% (inactive)	
O=[N+]([O-])c1cc([N+](=O)[O-])c(Oc2cc(F)cc(F)c2F)cc1NN1CCCCC1	-23.3% (inactive)	
Cc1csc2nc(COC(=O)c3ccccc3NC(=O)c3ccccc3Cl)cc(=O)n12		11.6 µM (active)
Cc1cc(OCCCN2CCN(Cc3ccccc3)CC2)ccc1[N+](=O)[O-]		11.6 µM (active)
Cc1cc(NC(=O)c2cc3ccccc3o2)no1	-2.49% (inactive)	
O=C(Cn1c(=S)nc2ccccn21)N1CCc2ccccc2C1	-9.89% (inactive)	
CCCNC(=O)c1ccccc1NC(=O)CSCc1ccc(OC)cc1	-8.44% (inactive)	
Cn1c(=NC(=O)CSCC(=O)N2CCOCC2)sc2ccccc21	-29.2% (inactive)	
O=C(Cc1ncc(C(F)(F)F)cc1Cl)Nc1cccc(Br)c1	-18.5% (inactive)	
CC1CCN(C(=O)c2ccc(CSc3ccc(Cl)cc3)cc2)CC1		16.4 µM (active)
Cc1ccc(CN2COc3cc(C)c4c(oc(=O)c5ccccc54)c3C2)cc1	-25.3% (inactive)	
CCOCCCNC(=O)C(NC(=O)c1ccccc1O)c1ccccc1 (stereo not given)	-7.83% (inactive)	
O=S(=O)(O)c1nc2ccccc2n1Cc1ccc(Cl)cc1	-10.9% (inactive)	
c1ccc(-n2ncc(-c3nn[nH]n3)n2)cc1	-9.83% (inactive)	
C[C@]12c3[nH]c4ccc(Cl)cc4c3CCN1C(=O)[C@@H](CC(=O)NCCCn1ccnc1)C[C@@H]2C(=O)N1CCOCC1	-13.3% (inactive)	
CCC(C)(C)c1ccc(OCC(=O)N(C)C)c(C(C)(C)CC)c1		18.4 µM (active)
O=C(NCC12CC3CC(C1)CC(CNC(=O)N1CCCC1)(C3)C2)N1CCCC1	-19.6% (inactive)	

Structure (SMILES)	activity change, negative = growth inhibition	Potency
O=C(NC1CCCCC1)C1CCC(CNS(=O)(=O)c2ccccc2)CC1 (stereo not given)	1.01% (inactive)	
CC(C(=O)O)n1cnc2sc3c(c2c1=O)CCCC3 (stereo not given)	7.09% (inactive)	
CCOc1cc(/C=N/O)ccc1OCc1ccccc1F	-23.7% (inactive)	
CCCCC(=O)Nc1ccccc1N1CCN(c2ccc(F)cc2)CC1		16.4 µM (active)
O=C(Cn1nc([N+](=O)[O-])nc1Br)NC1CCCCC1	-0.17% (inactive)	
Nc1cc(=O)n(Cc2ccccc2)c(=O)n1Cc1ccccc1	-9.87% (inactive)	
CCCc1nc(SCC(=O)Nc2ccccc2OC)c2c(=O)n(C)c(=O)n(C)c2n1		23.1 µM (active)
CS(=O)(=O)N1CCC2(CC1)CN(c1ccncc1)C2	2.07% (inactive)	
O=C(NCCOc1ccccc1)c1ccccc1F	6.64% (inactive)	
C=CC[C@H](CC(=O)NCCO)C(=O)N[C@@H](COC(=O)[C@@H](CC=C)Cc1ccc(F)cc1)Cc1c[nH]c2ccccc12		23.1 µM (active)
Cc1cccc(-n2cnc(C(=O)Nc3cccnc3)c2)n1	-21.8% (inactive)	
CCOC(=O)C(NC(C)=O)C(=O)Nc1ccc(OC)cc1 (stereo not given)	-3.87% (inactive)	
COc1ccc(Oc2ncc3nc(C)c(=O)n(-c4ccccc4)c3n2)cc1	-12.7% (inactive)	
C=CCc1cc(C)ccc1OCCCn1ccnc1	-29.9% (inactive)	
CCCCCCCCCCCC(=O)O[C@H](CC(=O)O)C[N+](C)(C)C	-7.19% (inactive)	
COc1cccc(CC2(CO)CCN(Cc3cnc(-c4cccc(C)c4)nc3)CC2)c1		20.6 µM (active)
CCN(CC)S(=O)(=O)c1ccc2c(c1)N(CC(=O)NCc1ccccc1)C(=O)CS2	-10.2% (inactive)	
O=C1CCC(C(=O)N2CCCCO2)CN1Cc1cccc(C(F)(F)F)c1 (stereo not given)	-0.0376% (inactive)	
COCCn1cnc2c1c(=O)n(CC(=O)NN)c(=O)n2Cc1ccccc1	22% (inactive)	
CSc1ncccc1C(=O)OCc1ccc(Br)cc1	-0.34% (inactive)	
COc1ccc(N2C(=O)c3ccccc3NC2c2ccc(OC)c(CN3CCOCC3)c2)cc1 (stereo not given)	-19.5% (inactive)	
OCCN1CCN(CCO)C1=S	-13.3% (inactive)	
Cc1cc(C)nc(N/N=C/c2ccncc2)n1	1.16% (inactive)	
Cc1cccc(Nc2nnc(SCC(=O)c3c(N)n(C4CC4)c(=O)[nH]c3=O)s2)c1C		11.6 µM (active)
CCCCn1c(N)c(N(CC)C(=O)/C=C/c2ccco2)c(=O)[nH]c1=O	21.7% (inactive)	
Cc1cccc(NC(=O)c2ccc3nsnc3c2)c1C	-27.4% (inactive)	
CNC(=S)NNC(=O)c1oc2nc(-c3ccccc3)cc(-c3ccco3)c2c1N	-24% (inactive)	

Structure (SMILES)	activity change, negative = growth inhibition	Potency
CN(C)C1CN(Cc2cn(Cc3ccccc3)nn2)S(=O)(=O)C1 (stereo not given)	-19.1% (inactive)	
CC(Sc1nncn1C)C(=O)Nc1cc(C(F)(F)F)ccc1N1CCOCC1 (stereo not given)	-4.89% (inactive)	
COc1ccc(-c2nc3cnc(Oc4ccccc4)nc3n(Cc3cccs3)c2=O)cc1	-4.39% (inactive)	
Cc1cc(C(=O)NCCCc2ccccc2)no1	-4.19% (inactive)	
CCOCCOCCC(C(=O)O)P(=O)(c1ccccc1)c1ccccc1 (stereo not given)	9.02% (inactive)	
COCCn1c(C)cc(C(=O)CSc2nc3ccccc3c(=O)n2C(C)COC)c1C (stereo not given)		9.2 µM (active)
COCCCNC(=O)C1CC(=O)N(c2ccc(C)cc2)C1 (stereo not given)	-14.8% (inactive)	
Cc1ccc(NNC(=O)c2c(F)cccc2Cl)cc1Cl	-9.04% (inactive)	
Cc1ccc2nc(-c3ccncc3)cc(C(=O)Nc3ccc(OC(F)F)cc3)c2c1		9.2 µM (active)
CN(C)c1ccc(/C=N/N(Cc2ccccc2)c2ccccc2)cc1	5.64% (inactive)	
O=S(=O)(Nc1ccccn1)c1cccc(S(=O)(=O)c2ccc(Cl)cc2)c1	-14% (inactive)	
O=C(c1cccc(Cl)c1)N1CCN(Cc2ccccc2)CC1	-24.6% (inactive)	
O=C(c1ccccc1)c1ccc2nc(N3CCCCC3)c3nncn3c2c1		13 µM (active)
COc1ccccc1C(=O)NC(CCSC)C(=O)N1CCN(C(C)=O)CC1 (stereo not given)	9.07% (inactive)	
O=C(Nc1ccon1)c1cccc(Cl)c1	3.62% (inactive)	
Cc1ccc(Oc2cnn(-c3ccccc3)c(=O)c2Br)cc1	-25.1% (inactive)	
C/C(=N\N(C)C)c1ccc(OCCOc2ccc([N+](=O)[O-])cc2)cc1		25.9 µM (active)
COc1ccc(/C=C/CN2CCN(Cc3ccc(C)cc3)C(CCO)C2)cc1 (stereo not given)	-11.8% (inactive)	
O=C(Nc1ccc(Cl)c(Cl)c1)N1CC=C(c2ccccc2)CC1		20.6 µM (active)
C#CCNC(=O)C[C@@H]1C[C@@]2(C(=O)OCC)CCCC=C2N(Cc2ccco2)C1=O	-22% (inactive)	
CCOc1cc2[nH]c(=O)n(Cc3ccc(C(=O)NCCCN4CCCC4=O)cc3)c(=O)c2cc1OCC	-28.4% (inactive)	
Cc1ccc(N=C2SCCCN2C(=O)c2cccc(N3C(=O)CCC3=O)c2)cc1Cl	-7.58% (inactive)	
CS(=O)(=O)n1nc(-c2ccco2)nc1N	-3.7% (inactive)	
CCCNC(=O)C1(C)CCN1C(=O)Cc1ccc(-c2ccccc2)cc1 (stereo not given)		9.2 µM (active)
